This is part of a sample that, as a whole, favours compounds with a hit. Of some 83,000 tested, about 20% had one in any assay.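 Testing used 96-well plates and a 48-hour single-concentration exposure. Example: -40 means 40% of the starting cells died.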 Values without a mark were called inactive. Activity calls are given as the source filed them. Rule for the calls: active = growth percent below 10; inactive = the rest.

What all share (experiment): NCI-60 one-dose screen, 48 h (100 = growth as untreated, 0 = no growth, -100 = all killed)
One assay has as its system NCI-H23 lung. To be noted: 10 µM unless noted.
For another assay, the system named is NCI-H226 lung. To be noted: 10 µM unless noted.
The next assay has as its system NCI-H322M lung. To be noted: 10 µM unless noted.
In a further assay the test system is HOP-62 NSCLC. The conditions noted are these: 10 µM unless noted.
The next assay deals with NCI-H460 lung. To be noted: 10 µM unless noted.
For another assay, the system named is HOP-92 NSCLC. To be noted: 10 µM unless noted.
The next assay relates to A549/ATCC NSCLC. The conditions noted are these: 10 µM unless noted.
The subject of another assay is 786-0 renal. To be noted: 10 µM unless noted.
The next assay deals with COLO 205 colon. The conditions noted are these: 10 µM unless noted.
The next assay concerns DU-145 prostate. The conditions noted are these: 10 µM unless noted.
The next assay concerns K-562 leukemia. To be noted: 10 µM unless noted.
Another assay concerns MALME-3M melanoma. To be noted: 10 µM unless noted.
The test system of a further assay is MDA-MB-231 breast. The conditions noted are these: 10 µM unless noted.
The subject of another assay is RXF 393 renal. To be noted: 10 µM unless noted.
A further assay has as its system SF-268 CNS. The conditions noted are these: 10 µM unless noted.
The test system of the next assay is SF-295 CNS. The conditions noted are these: 10 µM unless noted.
In another assay the test system is SF-539 CNS. The conditions noted are these: 10 µM unless noted.
For the next assay, the system named is UACC-257 melanoma. The conditions noted are these: 10 µM unless noted.
The test system of the next assay is M14 melanoma. The conditions noted are these: 10 µM unless noted.
In the next assay the test system is NCI-H522 lung. The conditions noted are these: 10 µM.

As to `COc1cc(NC(=O)NCc2ccco2)ccc1-c1ccc(NC(=O)NCc2ccco2)cc1OC`, the growth in the assay with NCI-H23 lung was 49.4%; in the assay on NCI-H226 lung, 14.1%; with NCI-H322M lung, 49.5%; in the assay with HOP-62 NSCLC, 33.8%; in the assay on NCI-H460 lung, 35.8%; with HOP-92 NSCLC, 23%. In addition, the growth was 34.6% in the assay with A549/ATCC NSCLC; 40.1% in the assay on 786-0 renal; 64.9% in the assay with COLO 205 colon; 56.6% in the assay on DU-145 prostate; 36% with K-562 leukemia; 78% with MALME-3M melanoma. Also, the growth with MDA-MB-231 breast is 43.2%; with RXF 393 renal, -10.7% (active); in the assay with SF-268 CNS, 56.8%; in the assay on SF-295 CNS it was 46.3%; in the assay on SF-539 CNS, -1.88% (active); with UACC-257 melanoma, 51%. Further, the growth with M14 melanoma is 64.3%.

In the case of `COc1cnc2c(c1)C(=O)c1c-2n(CCCNC(C)C)c(=O)c2cc(F)ccc12`, the growth in the assay with NCI-H23 lung was -39.9% (active); in the assay with NCI-H226 lung, -52.6% (active); in the assay with NCI-H322M lung it was -13.1% (active); in the assay on HOP-62 NSCLC, -35.8% (active); in the assay with NCI-H460 lung, -32% (active); with HOP-92 NSCLC it was -8.3% (active). Moreover, the growth in the assay on A549/ATCC NSCLC is -68.6% (active); in the assay on 786-0 renal it was -73% (active); with COLO 205 colon it was -19.7% (active); in the assay with DU-145 prostate it was -8.54% (active); in the assay with K-562 leukemia it was -6.91% (active); in the assay on MALME-3M melanoma, -70.1% (active). In addition, the growth with MDA-MB-231 breast is 1.51% (active); with RXF 393 renal, -85.5% (active); in the assay on SF-268 CNS, 4.2% (active); in the assay with SF-295 CNS it was -23% (active); with SF-539 CNS it was -73.4% (active); with UACC-257 melanoma, -16% (active). Besides, in the assay with M14 melanoma, the growth was -81.9% (active).

In the case of `O=C(CNc1ccc2c(c1)C(=O)c1ccccc1C2=O)Nc1ccc2c(c1)C(=O)c1ccccc1C2=O`, the growth with NCI-H23 lung was -70.5% (active); with NCI-H226 lung, -62% (active); in the assay on NCI-H322M lung, -95.2% (active); with HOP-62 NSCLC, -86.5% (active); in the assay on NCI-H460 lung it was -71.6% (active); in the assay with HOP-92 NSCLC it was -65.7% (active). Further, the growth with NCI-H522 lung is -96.2% (active); in the assay on 786-0 renal, -90.3% (active); in the assay on DU-145 prostate, -100% (active); with K-562 leukemia, -30.2% (active); in the assay with MALME-3M melanoma, -81.2% (active); in the assay on MDA-MB-231 breast, -27.7% (active). The growth in the assay with RXF 393 renal is -89.4% (active); in the assay on SF-268 CNS it was -94.6% (active); in the assay on SF-295 CNS, -89.4% (active); in the assay with SF-539 CNS, -69.3% (active); in the assay with UACC-257 melanoma, -90.3% (active); with M14 melanoma, -79.3% (active).

Regarding `CCOC(=O)c1cc2oc(/C=C/c3cc(=O)c4cc(Cl)ccc4o3)cc2[nH]1`, the growth in the assay on NCI-H23 lung is 98.6%; with NCI-H226 lung, 76.9%; in the assay on NCI-H322M lung, 108%; in the assay on HOP-62 NSCLC it was 99.6%; in the assay on NCI-H460 lung, 88.9%; with HOP-92 NSCLC, -17.9% (active). In addition, the growth is 99% in the assay with A549/ATCC NSCLC; 97.7% in the assay on 786-0 renal; 93.9% in the assay with COLO 205 colon; 65.4% with DU-145 prostate; 88.9% with K-562 leukemia; -14.5% (active) with MALME-3M melanoma. Further, the growth was 78.9% with MDA-MB-231 breast; 58% with RXF 393 renal; 73% in the assay with SF-268 CNS; 109% with SF-295 CNS; 70% in the assay with SF-539 CNS; 101% in the assay with UACC-257 melanoma.

Take `CC(=O)N1N=C(c2ccc(Nc3nc(NCCO)nc(NCCO)n3)cc2)CC1c1ccc(Cl)cc1` (centres undefined): the growth is 95.6% with NCI-H23 lung; 103% in the assay with NCI-H226 lung; 89.3% in the assay on NCI-H322M lung; 93.7% in the assay on HOP-62 NSCLC; 101% in the assay with NCI-H460 lung; 109% in the assay with HOP-92 NSCLC. Besides, the growth in the assay on A549/ATCC NSCLC was 78.6%; in the assay on 786-0 renal, 89%; in the assay on COLO 205 colon, 102%; in the assay with DU-145 prostate, 98.6%; in the assay with K-562 leukemia, 119%; in the assay with MALME-3M melanoma it was 91%. Further, the growth with MDA-MB-231 breast was 92.5%; with RXF 393 renal, 108%; in the assay on SF-268 CNS, 100%; in the assay with SF-295 CNS, 96.6%; with SF-539 CNS it was 90.2%; with UACC-257 melanoma it was 91.8%. The growth in the assay with M14 melanoma was 98.9%.

For `C[C@]12CC[C@H](O)CC1=CC[C@@H]1[C@@H]2CC[C@]2(C)C(c3cccnc3)=CC[C@@H]12`, the growth was 68.3% with NCI-H23 lung; 58.5% in the assay on NCI-H226 lung; 84.1% with NCI-H322M lung; 81.1% in the assay on HOP-62 NSCLC; 66.5% in the assay on NCI-H460 lung; 72.3% in the assay with HOP-92 NSCLC. Also, the growth with NCI-H522 lung is 35.7%; with 786-0 renal, 36.9%; with DU-145 prostate it was 90.6%; in the assay on MALME-3M melanoma, 70.8%; with MDA-MB-231 breast, 85.1%; with SF-268 CNS it was 79.5%. Moreover, the results for the growth with SF-295 CNS, in the assay on SF-539 CNS and in the assay on M14 melanoma were 42%, 31.8% and 71%, respectively.

On to `O=c1[nH]c(SCc2ccccc2)nc2nc(Nc3ccc(NC(=S)Nc4ccccc4)cc3)nc(-c3ccc(O)cc3O)c12`, for which the growth with NCI-H23 lung was 97.3%; in the assay with NCI-H226 lung it was 93.2%; in the assay on NCI-H322M lung, 121%; with HOP-62 NSCLC, 102%; in the assay on NCI-H460 lung it was 103%; in the assay on HOP-92 NSCLC, -2.6% (active). Besides, the growth was 105% in the assay with A549/ATCC NSCLC; 94.7% in the assay on 786-0 renal; 98.2% in the assay with COLO 205 colon; 112% in the assay on DU-145 prostate; 90.6% with K-562 leukemia; 75% in the assay with MALME-3M melanoma. Further, the growth was 98% in the assay on MDA-MB-231 breast; 66.2% in the assay on RXF 393 renal; 92.6% in the assay with SF-268 CNS; 101% with SF-295 CNS; 91.8% in the assay on SF-539 CNS; 109% with UACC-257 melanoma.

As for `O=c1oc2c(cc1-c1ccc([N+](=O)[O-])cc1)C(O)Oc1ccccc1-2` (centres undefined), the growth in the assay with NCI-H23 lung is 89.3%; with NCI-H226 lung, 101%; with NCI-H322M lung, 107%; in the assay with HOP-62 NSCLC it was 98.1%; in the assay with NCI-H460 lung, 97.2%; with HOP-92 NSCLC, -13.6% (active). For the same compound, the growth in the assay with A549/ATCC NSCLC is 78.7%; in the assay on 786-0 renal, 98%; with COLO 205 colon it was 93.5%; in the assay on DU-145 prostate, 142%; with K-562 leukemia, 76.8%; with MALME-3M melanoma, 77.6%. Besides, the growth is 114% in the assay on MDA-MB-231 breast; 49.1% in the assay with RXF 393 renal; 94.7% in the assay on SF-268 CNS; 67.9% with SF-295 CNS; 93.8% in the assay with SF-539 CNS; 89.3% in the assay with UACC-257 melanoma.
